Source: PubChem
SENP8 block-1 = SENP8 protease inhibitors, primary screen, biochemical, luminescence. Sentrin-specific protease 8 (Homo sapiens), Q96LD8. purified SENP8, Z-RLRGG-aminoluciferin cleavage. inhibition, % at 10 µM. 330,000 tested, 1.2% active. AID 2540, 2010; in the data active = inhibition above about 50%
SENP6 block = SENP6 protease inhibitors, primary screen, biochemical, luminescence, uHTS; Sentrin-specific protease 6 (Homo sapiens), Q9GZR1; Recombinant SENP6 catalytic domain, aminoluciferin luminescence; inhibition, % at 10 µM; 330,000 tested, 1.8% active; AID 2599, 2010;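 active = inhibition above about 50% at the single tested dose, limit read from the data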;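 also: plate controls were DMSO wells with enzyme for no effect and DMSO wells lacking enzyme for full effect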
Target sequence (Q9GZR1 628-1112 limits assumed): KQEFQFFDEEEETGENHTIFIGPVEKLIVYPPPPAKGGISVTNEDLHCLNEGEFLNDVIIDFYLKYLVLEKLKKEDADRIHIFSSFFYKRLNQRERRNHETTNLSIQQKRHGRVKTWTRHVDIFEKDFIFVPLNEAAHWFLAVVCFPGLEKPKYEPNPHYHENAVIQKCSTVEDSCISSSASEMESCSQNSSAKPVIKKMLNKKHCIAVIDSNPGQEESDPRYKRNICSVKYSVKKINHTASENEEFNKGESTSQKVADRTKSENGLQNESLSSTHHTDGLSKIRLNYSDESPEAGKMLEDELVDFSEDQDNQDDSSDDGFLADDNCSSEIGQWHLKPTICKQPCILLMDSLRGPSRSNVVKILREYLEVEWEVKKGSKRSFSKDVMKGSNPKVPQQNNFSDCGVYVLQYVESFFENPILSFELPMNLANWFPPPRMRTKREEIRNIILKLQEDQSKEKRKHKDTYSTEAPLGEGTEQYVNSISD
PPC-1+TRAIL kill = compounds killing PPC-1 cancer cells with TRAIL present, primary screen, TRAIL potentiator project, ATPLite luminescence, uHTS; cell killing (% activity), % at 4 µM or 5 µM; AID 1443, 2008; PPC-1 cells + TRAIL, ATPLite viability luminescence; 220,000 tested, 0.41% active;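 active = cell killing above 50% in the first pass at 4 µM, then a duplicate retest at 5 µM averaging 50% or more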;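 also: plate controls were cells with TRAIL plus DMSO for no effect and medium-only wells lacking cells for full effect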
SENP8 block-2 = human SENP8 protease inhibitors, primary screen, biochemical, fluorescence, Nedd8 protein substrate, uHTS. inhibition, % at 20 µM. Sentrin-specific protease 8 (Homo sapiens), Q96LD8. recombinant SENP8. AID 602440, 2012. 360,000 tested, 0.64% active; in the data active = inhibition mostly above about 40%, no sharp cut-off; inactive = mostly below about 27%
C8 TRAIL sens = viability loss with TRAIL in NB7+C8 cells, primary screen, TRAIL sensitizer project, cell-based, ATPlite luminescence | inhibition (viability loss, TRAIL sensitization), % at 10 µM | 360,000 tested, 1% active | AID 624354, 2012;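 active = compounds causing at least 50% loss of cell viability in the single-dose screen, relative to plate controls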
SENP7 block = SENP7 protease inhibitors, primary screen, biochemical, luminescence, uHTS | recombinant SENP7, Z-RLRGG-aminoluciferin luminescence, 40 min | inhibition, % at 5 µM | 330,000 tested, 1.5% active | AID 434973, 2010;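 active = inhibition above about 50% at the single test dose, limit read from the data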;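 also: plate controls were DMSO with enzyme for no effect and no enzyme buffer wells for full effect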
SENP8 confirm = SENP8 protease inhibitors, retest, confirmation, biochemical, luminescence, single concentration; inhibition, % at 12.5 µM; Recombinant SENP8, Z-RLRGG-aminoluciferin luminescence, 60 min; shares compounds with SENP7 block; 6,200 tested, 40% active;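 active = mean inhibition across replicates above about 50%, limit read from the data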
SENP6 confirm = SENP6 protease inhibitors, confirmation, biochemical, luminescence, single concentration. 6,200 tested, 58% active. inhibition, % at 12.5 µM. shares compounds with SENP7 block. recombinant SENP6, Z-RLRGG-aminoluciferin luminescence
SENP7 conf = SENP7 protease inhibitors, retest, confirmation, biochemical, luminescence, single concentration; 6,200 tested, 69% active; recombinant SENP7, Z-RLRGG-aminoluciferin luminescence, 40 min; shares compounds with SENP7 block; inhibition, % at 12.5 µM
Casp3 select = caspase-3 protease inhibitors, confirmation, selectivity assay for SENP inhibitor project, biochemical, single concentration | 6,200 tested, 60% active | shares compounds with SENP7 block | purified caspase-3, Z-DEVD-aminoluciferin luminescence, 60 min | inhibition, % at 12.5 µM | AID 488918, 2010;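 active = mean inhibition above about 50%, limit read from the data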;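 also: plate controls were enzyme with DMSO for no effect and wells without caspase-3 for full effect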
SENP luc ctr = counter-screen for SENP inhibitors: luminescence interference | shares compounds with SENP7 block | Pre-incubated SENP8/Z-RLRGG-aminoluciferin, luciferase luminescence interference | inhibition, % at 12.5 µM | 6,200 tested, 39% active;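 active = mean inhibition above about 50% when retested at one dose, limit read from the data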;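 also: plate controls were DMSO wells with completed reaction for no effect and substrate without enzyme for full effect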
Starred values were filed as active, the others as inactive; nt = no result given. Sampled rows, rich in hits. Any-hit rate of the full collection: about 3%.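 The calls were made as follows, unless noted: active = mean inhibition above about 50% in the one-dose retest (limit read from the data); inactive = the rest.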

SMILES	SENP8 block-1	SENP6 block	PPC-1+TRAIL kill	SENP8 block-2	C8 TRAIL sens	SENP7 block	SENP8 confirm	SENP6 confirm	SENP7 conf	Casp3 select	SENP luc ctr
COc1cccc(COc2ccc3c(C)cc(=O)oc3c2)c1	68*	77*	nt	-116	14	71*	4	75*	90*	65*	62*
COc1cc(/C=C2/SC(=O)NC2=O)ccc1OC(=O)c1ccco1	82*	88*	nt	-15	3	85*	58*	74*	24	61*	22
Cc1ccsc1/C=N/NC(=O)c1sccc1C	84*	88*	15	-6	18	93*	14	92*	101*	94*	23
O=C(Nc1ccn(Cc2ccccc2F)n1)c1ccc(COc2cccc(Br)c2)cc1	88*	97*	14	13	18	14	-24	90*	103*	56*	97*
Oc1ccc(C=NNc2ccccn2)c(O)c1	nt	nt	nt	-3	39	nt	nt	nt	nt	nt	nt
COc1ccc(-c2cc(-c3ccccc3)no2)cc1	92*	97*	nt	16	59*	100*	8	81*	86*	76*	49
Cc1cccc(-c2nc3cc([N+](=O)[O-])ccc3o2)c1	26	21	6	16	19	82*	15	32	72*	75*	34
COc1ccccc1CNC(=O)CCNS(=O)(=O)c1cc(Br)cnc1N	5	6	nt	-45	1	4	nt	nt	nt	nt	nt
COC(=O)C1(C(=O)OC)C/C=C\CN(S(=O)(=O)c2ccccc2[N+](=O)[O-])CC1	nt	nt	nt	7	-6	nt	nt	nt	nt	nt	nt
Cc1ccc(C(=O)COC(=O)COc2ccccc2O)cc1C	-22	-9	nt	27	-3	-16	nt	nt	nt	nt	nt
CC1(C)Cc2nc3sc4c(SCC(=O)NCc5ccccc5)ncnc4c3cc2CO1	4	4	13	-23	20	-1	nt	nt	nt	nt	nt
Nc1ccc2nc(-c3cccnc3)[nH]c2c1	0	18	16	-161	-2	9	nt	nt	nt	nt	nt
Cc1cc(C(=O)COC(=O)c2ccncc2)c(C)n1Cc1ccco1	-10	-6	5	5	33	6	nt	nt	nt	nt	nt
C/C(=N\NC(=O)CCc1ccccc1)C1C(=O)c2ccccc2C1=O	20	-15	nt	15	15	26	nt	nt	nt	nt	nt
CC(=O)c1ccc(N2CCN(C(=O)Nc3cccc(F)c3)CC2)cc1	-3	-5	40	-90	-1	-3	nt	nt	nt	nt	nt
O=C(c1cc(-c2cccs2)on1)N1CCc2ccccc2C1	-8	3	14	14	-10	52*	-3	-3	9	0	-4
C=CCC(=O)NC1CC(C)(C)Cc2c1cnn2-c1ccccc1C (stereo not given)	5	-19	nt	-1	8	6	nt	nt	nt	nt	nt
